In PubChem BioAssay:
Values joined by “and” are separate entries in the source; they are usually repeats but may differ in a detail not shown here. Equal values may be shown once. Inconclusive results are not listed. Active and inactive are the calls of the source.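 How the source made its calls, unless noted: active means normalized viability below 100% at a tested concentration; inactive means the rest.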

Assays:
[1] = growth inhibition of DIPG glioma cells, dose response, cell-based, SU-DIPG-XVII, MIPE5.0, CellTiter-Glo, qHTS (AID 1347060; cut-off not given, nearly all actives have AC50 up to about 26 µM;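 on AC50: cells exposed to compound for 48 hours before viability readout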); conditions: SU-DIPG-XVII viability, CellTiter-Glo ATP luminescence
[2] = growth inhibition of DIPG glioma cells, dose response, cell-based, JHH-DIPG-1, MIPE4.0, CellTiter-Glo, qHTS (AID 1347062; cut-off not given, nearly all actives have AC50 up to about 27 µM;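 on AC50: cells exposed to compound for two days before readout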); conditions: JHH-DIPG-1 viability, CellTiter-Glo ATP luminescence
[3] = growth inhibition of DIPG glioma cells, dose response, cell-based, SU-DIPG-XIII, MIPE5.0, CellTiter-Glo, qHTS (AID 1347064; cut-off not given, nearly all actives have AC50 up to about 23 µM;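 on AC50: cells exposed to compound for 48 hours before the viability read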); conditions: SU-DIPG-XIII viability, CellTiter-Glo ATP luminescence
[4] = viability loss in pontine glioma line – cell-based, SU-DIPG-XXV, MIPE5.0, CellTiter-Glo, qHTS, dose response (AID 1347065; cut-off not given, nearly all actives have AC50 up to about 26 µM;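 further: cells exposed to compound for 48 hours before ATP readout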); conditions: CellTiter-Glo ATP luminescence
[5] = SU-DIPG-VI glioma cell viability, MIPE4.0 library, CellTiter-Glo luminescence, qHTS (AID 1347066; cut-off not given, nearly all actives have AC50 up to about 30 µM;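 further: cells exposed to compound for 48 hours before readout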); conditions: CellTiter-Glo ATP luminescence
[6] = SU-DIPG-XXV glioma cell viability, MIPE5.0 library, qHTS (AID 1347068; cut-off not given, nearly all actives have IC50 up to about 30 µM;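 on IC50: cells exposed to compound for 48 hours before viability readout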)
[7] = JHH-DIPG-1 glioma cell viability, MIPE5.0 library, CellTiter-Glo luminescence, qHTS (AID 1347067; cut-off not given, nearly all actives have AC50 up to about 26 µM;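 further: cells exposed to compound for 48 hours before readout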); conditions: JHH-DIPG-1 glioma viability, CellTiter-Glo ATP luminescence
[8] = ovarian cancer cell viability with rucaparib, profiling panel, oncology-focused library, rucaparib conditional (AID 1508598); conditions: patient-derived ovarian cancer cells, CellTiter-Glo viability, 144 h, stronger effect = lower value
[9] = sensitizers of A549 cells to miR-34 induction, primary screen, imaging, A549 dox-inducible miR-34, nuclei and caspase counts (AID 1347080;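 active means compounds whose cell count with miR-34 switched on is under 0.7 times the count with it off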); conditions: A549 miR-34 inducible, Hoechst nuclei count, 48 h
[10] = survival rescue of mitochondrial mutant cells in low glucose, primary screen, MELAS cybrids, Rieske KO mouse fibroblasts, CellTiter-Glo (AID 1508586;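 active means mean z-score across replicates of 1.96 or higher in either the MELAS or the Rieske mutant cell line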;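 further: z relative to plate mean and SD of compound and empty wells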)
[11] = modifiers of HSF1 nuclear foci, imaging, Selleck Cancer Library (AID 1347162; in the data active means plate-normalised HSF1 focus index below about 0.46); conditions: human cells, at 10 µM; SSMD: measured here: HSF1 foci SSMD mean; cell count: measured here: cell number; plate-normalised HSF1 focus index: stronger effect = lower value
[12] = at 0.000305 µM, OCI-C5x cells, with rucaparib 10 µM, 100% = cells with rucaparib alone
[13] = at 0.000305 µM, OCI-C5x cells, without rucaparib
[14] = at 0.000305 µM, OCI-P5x cells, with rucaparib 20 µM, 100% = cells with rucaparib alone
[15] = at 0.000305 µM, OCI-P5x cells, without rucaparib
[16] = at 0.00122 µM, OCI-C5x cells, with rucaparib 10 µM, 100% = cells with rucaparib alone
[17] = at 0.00122 µM, OCI-C5x cells, without rucaparib
[18] = at 0.00122 µM, OCI-P5x cells, with rucaparib 20 µM, 100% = cells with rucaparib alone
[19] = at 0.00122 µM, OCI-P5x cells, without rucaparib
[20] = at 0.00488 µM, OCI-C5x cells, with rucaparib 10 µM, 100% = cells with rucaparib alone
[21] = at 0.00488 µM, OCI-C5x cells, without rucaparib
[22] = at 0.00488 µM, OCI-P5x cells, with rucaparib 20 µM, 100% = cells with rucaparib alone
[23] = at 0.00488 µM, OCI-P5x cells, without rucaparib
[24] = at 0.0195 µM, OCI-C5x cells, with rucaparib 10 µM, 100% = cells with rucaparib alone
[25] = at 0.0195 µM, OCI-C5x cells, without rucaparib
[26] = at 0.0195 µM, OCI-P5x cells, with rucaparib 20 µM, 100% = cells with rucaparib alone
[27] = at 0.0195 µM, OCI-P5x cells, without rucaparib
[28] = at 0.0781 µM, OCI-C5x cells, with rucaparib 10 µM, 100% = cells with rucaparib alone
[29] = at 0.0781 µM, OCI-C5x cells, without rucaparib
[30] = at 0.0781 µM, OCI-P5x cells, with rucaparib 20 µM, 100% = cells with rucaparib alone
[31] = at 0.0781 µM, OCI-P5x cells, without rucaparib
[32] = at 0.313 µM, OCI-C5x cells, with rucaparib 10 µM, 100% = cells with rucaparib alone
[33] = at 0.313 µM, OCI-C5x cells, without rucaparib
[34] = at 0.313 µM, OCI-P5x cells, with rucaparib 20 µM, 100% = cells with rucaparib alone
[35] = at 0.313 µM, OCI-P5x cells, without rucaparib
[36] = at 1.25 µM, OCI-C5x cells, with rucaparib 10 µM, 100% = cells with rucaparib alone
[37] = at 1.25 µM, OCI-C5x cells, without rucaparib
[38] = at 1.25 µM, OCI-P5x cells, with rucaparib 20 µM, 100% = cells with rucaparib alone
[39] = at 1.25 µM, OCI-P5x cells, without rucaparib
[40] = at 5 µM, OCI-C5x cells, with rucaparib 10 µM, 100% = cells with rucaparib alone
[41] = at 5 µM, OCI-C5x cells, without rucaparib
[42] = at 5 µM, OCI-P5x cells, with rucaparib 20 µM, 100% = cells with rucaparib alone
[43] = at 5 µM, OCI-P5x cells, without rucaparib
[44] = stronger effect = lower value, cell number ratio, induced over uninduced
[45] = measured here: relative caspase fold change +Dox/-Dox
[46] = measured here: total cells with miR-34 induction, stronger effect = lower value
[47] = measured here: total cells without miR-34 induction
[48] = MELAS cybrid survival, CellTiter-Glo 48 h, stronger effect = higher value
[49] = Rieske KO mouse fibroblast survival, CellTiter-Glo 72 h

COc1ccc(C2=N[C@H](c3ccc(Cl)cc3)[C@H](c3ccc(Cl)cc3)N2C(=O)N2CCNC(=O)C2)c(OC(C)C)c1
active: AC50 [1] 14800 nM | AC50 [2] 23.5 µM | AC50 [3] 16.6 µM | AC50 [4] 10500 nM
inactive: outcome [5] | outcome [6]

O=C1NC(=O)/C(=C/c2cccc(C(F)(F)F)c2)S1
inactive: outcome [1] | outcome [2] | outcome [4] | outcome [5] | outcome [7] | outcome [6]

COc1cccc2c1C(=O)c1c(O)c3c(c(O)c1C2=O)C[C@@](O)(C(=O)CO)C[C@@H]3O[C@H]1C[C@H](N)[C@H](OC2CCCCO2)[C@H](C)O1 (stereo not given in full)
active: AC50 [1] 417 nM and 332 nM | AC50 [2] 16.6 µM | AC50 [3] 2.95 µM and 833 nM | AC50 [4] 4.68 µM and 1.66 µM | AC50 [7] 2.95 µM and 2.35 µM | IC50 [6] 6.61 µM and 9.34 µM

CS(=O)(=O)Oc1ccc2c(NC(N)=O)c(C(=O)c3ccc(Cl)cc3Cl)oc2c1
inactive: outcome [1] | outcome [3] | outcome [4] | outcome [7] | outcome [6]
active: AC50 [2] 2.35 µM

O=C(Nc1cc(Cl)cc2c1[nH]c1cnccc12)c1cccnc1
inactive: outcome [1] | outcome [2] | outcome [3] | outcome [4] | outcome [5] | outcome [7] | outcome [6]

N#Cc1cc(NC(=O)Nc2nnc(-c3ccncc3)s2)ccc1-c1cn[nH]c1
active: AC50 [1] 372 nM
inactive: outcome [2] | outcome [3] | outcome [4] | outcome [5] | outcome [6]

CCC[C@H](Nc1nc(-c2ccc(NC(=O)NCC)c(OC)c2)ncc1C)c1cccnc1
inactive: viability [8, 13] 101% | viability [8, 14] 107% | viability [8, 16] 104% | viability [8, 17] 103% | viability [8, 18] 103% | viability [8, 20] 104% | viability [8, 21] 110% | viability [8, 22] 100%
active: AC50 [1] 132 nM | AC50 [2] 0.0148 µM | AC50 [3] 0.186 µM | AC50 [4] 118 nM | AC50 [7] 132 nM | viability [8, 12] 92.2% | viability [8, 15] 99.6% | viability [8, 19] 97.7% | viability [8, 23] 90.5% | viability [8, 24] 98.1% | viability [8, 25] 30.6% | viability [8, 26] 85.4% | viability [8, 27] 15.9% | viability [8, 28] 35.4% | viability [8, 29] 23.5% | viability [8, 30] 51.3% | viability [8, 31] 13% | viability [8, 32] 39.7% | viability [8, 33] 22.5% | viability [8, 34] 44.4% | viability [8, 35] 11% | viability [8, 36] 38% | viability [8, 37] 23.4% | viability [8, 38] 41.8% | viability [8, 39] 9.8% | viability [8, 40] 39.3% | viability [8, 41] 25.1% | viability [8, 42] 50.6% | viability [8, 43] 10.1%

CCCNS(=O)(=O)Nc1ncnc(OCCOc2ncc(Br)cn2)c1-c1ccc(Br)cc1
8090: cell count [9, 46]
-0.0447: z-score [10, 49]
8750: cell count [9, 47]
0.512: fold change [9, 45]
inactive: outcome [1] | outcome [2] | outcome [3] | outcome [5] | outcome [7] | outcome [6] | fold change [9, 44] 0.925 | z-score [10, 48] -0.373

CS(=O)(=O)c1ccc(C(=O)Nc2ccc(Cl)c(-c3ccccn3)c2)c(Cl)c1
2.58: SSMD [11]
active: viability [8, 14] 92.5% | viability [8, 23] 97.6% | viability [8, 42] 97.4% | viability [8, 43] 99.8%
0.641 and 0.534: z-score [10, 49]
inactive: outcome [1] | outcome [2] | outcome [3] | outcome [4] | outcome [5] | outcome [7] | outcome [6] | fold change [9, 44] 0.865 and 0.901 | plate-normalised HSF1 focus index [11] 1.15 | z-score [10, 48] 0.265 and -0.383 | viability [8, 12] 124% | viability [8, 13] 125% | viability [8, 15] 106% | viability [8, 16] 126% | viability [8, 17] 125% | viability [8, 18] 103% | viability [8, 19] 102% | viability [8, 20] 125% | viability [8, 21] 124% | viability [8, 22] 106% | viability [8, 24] 115% | viability [8, 25] 117% | viability [8, 26] 107% | viability [8, 27] 102% | viability [8, 28] 123% | viability [8, 29] 116% | viability [8, 30] 106% | viability [8, 31] 103% | viability [8, 32] 125% | viability [8, 33] 127% | viability [8, 34] 108% | viability [8, 35] 104% | viability [8, 36] 133% | viability [8, 37] 116% | viability [8, 38] 108% | viability [8, 39] 104% | viability [8, 40] 158% | viability [8, 41] 149%
7240: cell count [11]
0.712 and 0.902: fold change [9, 45]
10200 and 7460: cell count [9, 47]
8790 and 6720: cell count [9, 46]

Cc1ccc(C(=O)N(CCCN)[C@@H](c2nc3cc(Cl)ccc3c(=O)n2Cc2ccccc2)C(C)C)cc1
-9.79: SSMD [11]
3920: cell count [11]
inactive: plate-normalised HSF1 focus index [11] 0.497 | viability [8, 12] 104% | viability [8, 13] 109% | viability [8, 15] 101% | viability [8, 17] 116%
active: AC50 [1] 16.6 nM | AC50 [2] 13.2 µM | AC50 [3] 5.9 µM | AC50 [4] 9.34 nM | AC50 [7] 9340 nM | IC50 [6] 16.6 nM | viability [8, 14] 95.5% | viability [8, 16] 90.5% | viability [8, 18] 78.5% | viability [8, 19] 81.4% | viability [8, 20] 44.7% | viability [8, 21] 76.6% | viability [8, 22] 68.7% | viability [8, 23] 66.4% | viability [8, 24] 43.1% | viability [8, 25] 55.9% | viability [8, 26] 51.4% | viability [8, 27] 21.1% | viability [8, 28] 47.4% | viability [8, 29] 65.7% | viability [8, 30] 55.4% | viability [8, 31] 24.5% | viability [8, 32] 56.5% | viability [8, 33] 65.1% | viability [8, 34] 54.8% | viability [8, 35] 22.4% | viability [8, 36] 50.7% | viability [8, 37] 61.5% | viability [8, 38] 56.9% | viability [8, 39] 24.3% | viability [8, 40] 6.32% | viability [8, 41] 47.8% | viability [8, 42] 26.6% | viability [8, 43] 17.1%
